# KB-V1 cytotox = kills drug-selected multidrug resistant KB-V1 cells | KB-V1 MDR cells viability, CellTiter-Glo, 72 h | Potency, µM (series often up to 46.1 µM), usual class: cytotoxic | 400,000 compounds, 3.4% hits | AID 1347076; further: on the % scale 0 is the no-effect control and ±100 the full control effect; nearly all actives have a fitted effect of over 60% in size
#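 KB-V1, DMEM (no phenol red) + 10% FBS; cpd pin-transferred, titration series; 72 h, 37 degrees C; CellTiter-Glo, luminescence. Data normalized, curve-fit.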
# TSG101-PTAP inh = blocks PTAP/TSG101 interaction to inhibit HIV-1 budding; Q99816; Fluorescence polarization, FITC-PTAP peptide / Tsg101 binding; Potency, µM (highest dose often 115 µM), for inactives: at the top dose activity change, negative = inhibition, hits mostly inhibitors; 340,000 tested, under 10 active; active means well fitted inhibition curve with a large enough effect in the main read-out, with a control signal flat, not every such curve was filed as active; inconclusive means small, poorly fitted or top-dose-only effect, or effect the other way, or a change in a side signal; inactive means no such curve, though single readings can be large or run the other way; further: % of control where 0% means no effect
# Target sequence (Q99816 whole entry, looked up): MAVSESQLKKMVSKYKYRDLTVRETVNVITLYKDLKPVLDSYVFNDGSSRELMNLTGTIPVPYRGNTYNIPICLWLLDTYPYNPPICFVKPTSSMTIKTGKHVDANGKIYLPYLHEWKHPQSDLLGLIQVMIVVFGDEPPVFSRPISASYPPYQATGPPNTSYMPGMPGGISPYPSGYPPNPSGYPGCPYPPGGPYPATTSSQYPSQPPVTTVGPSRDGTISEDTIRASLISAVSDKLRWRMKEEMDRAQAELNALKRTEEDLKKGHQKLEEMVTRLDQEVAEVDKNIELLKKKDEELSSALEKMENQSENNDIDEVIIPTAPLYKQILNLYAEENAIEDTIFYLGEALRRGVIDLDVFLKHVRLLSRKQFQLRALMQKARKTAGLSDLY
#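 Fluorescence polarization binding of Tsg101 binding domain (10 uM final) to FITC-labeled PTAP peptide (50 nM final) in HEPES pH 7.5 buffer with NaCl, Tween 20, EDTA, TCEP. Compounds added before peptide; binding 20 min at RT.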
# PINK1 expr mod = PINK1 expression modulation; 410,000 compounds, 0.2% hits; AID 624263; PINK1 immunofluorescence, high-content cytometry, 24 h; Potency, µM (doses to about 76.6 µM), inactives show at the highest dose activation (PINK1 increase), usual class: activators; active means well fitted activation curve with a large enough effect; inconclusive means small, poorly fitted or top-dose-only effect; cell line not stated here; further: % of control where 0% means no effect; nearly all actives have a fitted effect of over 65% in size
#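 Measures PINK1 amount and localization on or inside mitochondria by immunofluorescence. Stable cells get compounds at 5 concentrations for 24 hours before fixation and staining; CCCP controls included.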
# SW480 rerep = inducers of DNA re-replication in SW480 colon cancer cells; SW480 DNA re-replication, Hoechst DNA content imaging, 48 h; 340,000 compounds, 1.8% hits; AID 624297; Potency, µM (top dose mostly 46.1 µM), for the others: at the top dose re-replication activation, most hits filed as activators; further: % of control where 0% means no effect; nearly all actives have a fitted effect of over 55% in size
#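 SW480 cells exposed to compounds for 48 hr at 37 C, 5% CO2, then Hoechst-stained 40 min. Nuclear DNA content imaged by fluorescence scanning (405 nm excitation, 500-530 nm emission); re-replication scored as increased high-intensity nuclei.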
# KB-3-1 cytotox = kills parental KB-3-1 adenocarcinoma cells; Potency, µM (series often up to 46.1 µM), actives largely listed as cytotoxic; KB-3-1 viability, CellTiter-Glo ATP luminescence, 72 h; 400,000 compounds, 1.4% hits; further: on the % scale 0 is the no-effect control and ±100 the full control effect; nearly all actives have a fitted effect of over 60% in size
#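 72 h, 37 °C compound treatment of KB-3-1 parental cells; CellTiter-Glo added, 10 min, luminescence read. Data corrected against DMSO-only plates and normalized before curve fitting.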
# MCF10A rerep = induces DNA re-replication in MCF 10a normal breast cells; MCF 10A DNA re-replication, Hoechst nuclear intensity, 48 h; Potency, µM (top dose mostly 46.1 µM), for the others: at the top dose activity, positive = re-replication, actives largely listed as activators; 350,000 compounds, 2.9% hits; further: % of control where 0% means no effect; nearly all actives have a fitted effect of over 50% in size
# An asterisk follows results filed as active; i = inactive; ? = inconclusive; . = no result shown; ! = not confirmed by another sample; [ ] = dose if it differs, or a comment. Only some compounds are listed: those with a hit (about 6.8% of all), similar ones and a draw of the others. Unless noted, the call rests on the fitted dose curve; in most records, active means well fitted curve in the direction sought with a large enough effect; inconclusive means small, poorly fitted or top-dose-only effect, or another doubt; inactive means no such curve, though single readings can be large; an effect the other way counts as inactive or inconclusive. Potency means the concentration at half of the fitted maximal effect.
SMILES,KB-V1 cytotox,TSG101-PTAP inh,PINK1 expr mod,SW480 rerep,KB-3-1 cytotox,MCF10A rerep
Cc1cc(-n2cnc3c(=O)[nH]cnc32)ccc1N,i,-4%,2%,0%,i,3%
CC(C)CCn1c(-c2nonc2N)nc2ccccc21,i,-2%,1%,?,i,16µM*
CCn1c(SCc2ccc(OC)cc2)nnc1-c1ccncc1,i,-2%,-3%[38.3 µM],-3%,i,21µM*
CCOC(=O)C(NC(=O)c1ccccc1Cl)(Nc1ccc(C(F)(F)F)cc1)C(F)(F)F (stereo not given),i,1%,5%,-5%,i,-4%
CCOc1ccccc1-c1noc(CSc2nnc(-c3ccccc3)n2-c2ccc(OC)cc2)n1,?,.,0%,.,i,.
Cc1ccc(CNC(=O)Cc2ccc(-c3ccccc3)cc2)cc1,i,-5%,8%[38.3 µM],1.2µM*,i,?
COc1ccc(CSC2=CS(=O)(=O)c3ccccc3N2)cc1,23µM*,3%,-2%,3%,i,0%
COc1ccc(S[C@@H](CCN2CC[C@H](NC(=O)OCc3ccccc3)CCC2=O)c2ccccc2)cc1,?,-2%,1%,?,13µM*!,?
COc1ccc(-c2nc(SCCOc3cc(C)ccc3C(C)C)n3[nH]c(=O)cc3n2)cc1,i,.,1%,.,i,.
Cn1c(SCC(=O)Nc2cccc(Br)c2)nnc1-c1cc2ccccc2o1,16µM*,-5%,-1%,20%,i,5%
COc1ccccc1Nc1nc(Cl)c(C=O)s1,i,3%,1%,0%,i,21µM*
CC1=C(C(=O)OCc2ccc3c(c2)OCO3)C(c2ccccc2OCc2ccccc2)NC(=O)N1 (stereo not given),?,-8%,-7%[38.3 µM],4%,i,?
CCCCOc1ccc(C(=O)Nc2ccc(N3CCN(C(C)=O)CC3)cc2)cc1,2.6µM*,-9%,1%,-9%,i,1%
COCc1c(C(=O)NC2CCCCCC2)cnn1-c1nccc(-c2cc(C)sc2C)n1,.,.,0%,.,.,.
O=C(N1CCOCC1)N1CCN(c2nc(-c3ccccc3)cs2)CC1,21µM*,-1%,6%,-3%,i,?
CC(=O)Nc1scc(C)c1-c1nc2ccccc2s1,i,-5%,4%,191%,i,21µM*
CCOc1cccc(-c2nnc3sc(-c4cccs4)nn23)c1,5.2µM*,-1%,7%,-3%,i,12%
CN(C)C(=O)CSc1nc2ccccc2n1CC(=O)N1CCN(c2ccccc2)CC1,i,-4%,-1%,?,i,18%
Cc1ccc(CNC(=O)N2CCC(CN3CCC(C)CC3)CC2)cc1,i,.,0%,.,i,.
CC(=O)Oc1ccc(/C=C2/SC(=S)N(Cc3ccccc3)C2=O)cc1,i,-26%,?,-36%,i,3.3µM*
Cc1ccc(-c2c[n+](CC(=O)Nc3nc(-c4ccccc4)cs3)c3n2CCC3)cc1,i,1%,3%,-1%,i,29%
Cc1cccc(NC(=O)CSc2nc(-c3ccco3)nc3cc(=O)[nH]n23)c1,i,.,0%,.,i,.
CCN(CC(=O)Nc1ccc(NC(C)=O)cc1)C(=O)C1CCN(C(=O)c2ccccc2C)CC1,i,-4%,13%,3.7µM*,i,20%
